Among the data in PubChem BioAssay (NCI) are growth values, retold here.

Several values for one entry are separate records, joined by “and”; a condition that tells them apart may be missing. Equal entries are not always repeated. The panel holds about 83,000 compounds, 20% with a hit somewhere; the sample as a whole holds those more often.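 Activity criterion: percent growth below 10, measured after cells in 96-well plates were exposed to a single compound concentration for 48 hours.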 A number with no mark means an inactive call. Activity calls are given as the source filed them.

Among the test systems are SK-MEL-2 melanoma; EKVX NSCLC; SN12C renal; UO-31 renal; TK-10 renal; ACHN renal; CAKI-1 renal; A498 renal; CCRF-CEM leukemia; MOLT-4 leukemia.
Assay in all cases: NCI-60 one-dose screen, 48 h (100 = growth as untreated, 0 = no growth, -100 = all killed)
What all share (conditions): 10 µM unless noted

`O=C(c1ccc(Cl)cc1)C1[C@H](c2ccccc2Cl)[C@@H](c2ccccc2)NC12C(=O)Nc1ccc(Br)cc12` (stereo not given in full): the growth in the assay on SK-MEL-2 melanoma is -89.9% (active); with EKVX NSCLC, -42.2% (active); in the assay with SN12C renal it was -83.9% (active); in the assay on UO-31 renal, -97.5% (active); in the assay with TK-10 renal it was -2.31% (active); in the assay on ACHN renal, -69.2% (active). Moreover, the growth in the assay with CAKI-1 renal was -47.6% (active); in the assay with A498 renal it was -48% (active); with CCRF-CEM leukemia, -13.5% (active); in the assay with MOLT-4 leukemia it was -24.5% (active).

`Cc1ccc2nc(COc3ccc(C(=O)NNC(=O)Nc4ccc(Cl)c(C(F)(F)F)c4)cc3)[nH]c2c1`: the growth was 98.4% in the assay with SK-MEL-2 melanoma; 77.3% in the assay with EKVX NSCLC; 38.7% in the assay with SN12C renal; 110% in the assay with UO-31 renal; 110% in the assay on TK-10 renal; 89.7% in the assay on ACHN renal. The growth in the assay on CAKI-1 renal is 73.2%; in the assay on A498 renal it was 116%; in the assay with CCRF-CEM leukemia, 41.6%; in the assay with MOLT-4 leukemia, 75.5%.

Regarding `N#C/C(=C/c1ccc([N+](=O)[O-])cc1)c1nnc(NC(=O)c2ccc(-n3c(=O)[nH]c4ccccc4c3=O)cc2)s1`, the growth in the assay with SK-MEL-2 melanoma was 103%; in the assay with EKVX NSCLC it was 93.9%; in the assay on SN12C renal, 94%; with UO-31 renal, 75.6%; in the assay with TK-10 renal, 108%; in the assay on ACHN renal it was 96.3%. In addition, the growth in the assay with CAKI-1 renal is 92%; with A498 renal, 132%; in the assay on CCRF-CEM leukemia it was 97.8%; with MOLT-4 leukemia, 98.5%.

Consider `C#CCN(C)CCCOc1ccc(N(C)C(=O)c2cc(C(C)C)c(O)cc2O)cc1Cl`, for which the growth in the assay on SK-MEL-2 melanoma is -6.01% (active); with EKVX NSCLC, 15.9%; with SN12C renal, 11.5%; with UO-31 renal, 16.5%; in the assay with TK-10 renal, 21.4%; with ACHN renal, 15.7%. For the same compound, the growth in the assay on CAKI-1 renal was 16.6%; in the assay with A498 renal, 39.7%; in the assay on CCRF-CEM leukemia, 13.9%; in the assay with MOLT-4 leukemia it was -14% (active).

For `CCOC(=O)/C(F)=C/C1CC1C1CCN(C(=O)OC(C)(C)C)CC1` (stereo not given), the growth was 110% in the assay on SK-MEL-2 melanoma; 74.4% in the assay on EKVX NSCLC; 62.6% in the assay with SN12C renal; 81.6% in the assay with UO-31 renal; 104% in the assay with TK-10 renal; 97.4% in the assay on ACHN renal. Besides, the growth in the assay with CAKI-1 renal was 93.7%; in the assay with A498 renal, 127%; in the assay on CCRF-CEM leukemia it was 104%; with MOLT-4 leukemia, 106%.

Regarding `COc1ccc(N=Nc2c(N)nn3c(-c4ccc5c(c4)C=S=C5)ccnc23)cc1`, the growth with SK-MEL-2 melanoma was 93.4%; in the assay on EKVX NSCLC, 33.9%; with SN12C renal it was 39%; in the assay with UO-31 renal it was 16.4%; in the assay with TK-10 renal, 82.4%; with ACHN renal, 31.6%. Moreover, the growth with CAKI-1 renal is 34%; in the assay with A498 renal it was 144%; in the assay with CCRF-CEM leukemia it was 10.1%; in the assay on MOLT-4 leukemia, 32.9%.

For `COc1ccc(C2=NN(C(=O)[C@H]3[C@@H](c4ccco4)c4sc(=O)[nH]c4S[C@@H]3C)C(c3ccc4ccccc4c3)C2)cc1` (stereo not given in full), the growth in the assay with SK-MEL-2 melanoma is 32.3%; in the assay on EKVX NSCLC it was 23.2%; in the assay on SN12C renal, 39%; in the assay on UO-31 renal it was 19.5%; with TK-10 renal, 50.4%; in the assay on ACHN renal, 16%. Besides, the growth is 20.7% with CAKI-1 renal, 102% with A498 renal, 6.09% (active) in the assay with CCRF-CEM leukemia and 12% in the assay on MOLT-4 leukemia.

For `O=C(NNC(=O)c1ccc(OCc2nc3ccc(Cl)cc3[nH]2)cc1)Nc1ccc(Cl)c(C(F)(F)F)c1`, the growth in the assay on SK-MEL-2 melanoma was 109%; with EKVX NSCLC, 69.6%; with SN12C renal it was 64.9%; with UO-31 renal, 82.8%; with TK-10 renal, 116%; with ACHN renal, 75.3%. The growth with CAKI-1 renal was 81%; in the assay on A498 renal, 154%; with CCRF-CEM leukemia, 48.9%; with MOLT-4 leukemia, 60.6%.

As to `COc1cc(C=O)ccc1Oc1nc(Nc2ccc(F)cc2)nc(N(C)C)n1`, the growth with SK-MEL-2 melanoma is 62.6% and 85.2%; with EKVX NSCLC, 76.9% and 60.4%; with SN12C renal it was 92.2% and 58.5%; in the assay on UO-31 renal, 67.6% and 48.7%; in the assay on TK-10 renal, 84.2% and 86.8%; in the assay with ACHN renal it was 105% and 63.3%. Besides, the growth in the assay with CAKI-1 renal is 69.2% and 58.3%; in the assay on A498 renal it was 98.6% and 123%; in the assay on CCRF-CEM leukemia, 86.1% and 18.1%; in the assay with MOLT-4 leukemia, 73.1% and 23.8%.

As for `CCCN(CCC)S(=O)(=O)c1ccc(C(=O)O)cc1.CCCN(CCC)S(=O)(=O)c1ccc(C(=O)O)cc1.[Cl][Pt+2][Cl].[NH2-].[NH2-]`, the growth in the assay on SK-MEL-2 melanoma is -31.6% (active); in the assay with EKVX NSCLC, 44.8%; in the assay on SN12C renal, 12.4%; with UO-31 renal, 98.4%; with TK-10 renal, 109%; with ACHN renal, 13.4%. Further, the growth in the assay on CAKI-1 renal was 32.4%; in the assay on A498 renal, 91.5%; in the assay on CCRF-CEM leukemia it was 50.4%; in the assay on MOLT-4 leukemia it was -2.08% (active).

As for `O=C1N/C(=N\c2nccs2)S/C1=C\c1ccc([N+](=O)[O-])cc1`, the growth was 16.8% in the assay on SK-MEL-2 melanoma; 14.3% in the assay on EKVX NSCLC; 11.9% with SN12C renal; 12.6% in the assay on UO-31 renal; 31.9% in the assay on TK-10 renal; 11.3% with ACHN renal. For the same compound, the growth is 18.8% in the assay with CAKI-1 renal, 33.8% in the assay on A498 renal, -0.568% (active) with CCRF-CEM leukemia and 11.9% with MOLT-4 leukemia.

`COc1ccc(OC)c(Cn2cc(C#N)c(N)c2C(=O)c2ccc(Br)cc2)c1`: the growth in the assay with SK-MEL-2 melanoma is 4.44% (active); in the assay on EKVX NSCLC, 58.2%; with SN12C renal, 64.4%; in the assay on UO-31 renal, 34.6%; in the assay on TK-10 renal, 62.4%; in the assay with ACHN renal, 84.9%. The growth is 45.2% in the assay on CAKI-1 renal, 86.7% with A498 renal, 44.3% with CCRF-CEM leukemia and 20.4% in the assay on MOLT-4 leukemia.
